# Experimental data published in PMC8384837, “Expanding the binding specificity for RNA recognition by a PUF domain”.
# Assays:
# Assay in all cases: yeast three-hybrid, YBZ-1, SC-Leu-His + 0.5 mM 3-AT, 4 days
# Conditions in all cases: tags: N-Gal4 AD-HA kept; label: inside an RPR1-promoter hybrid RNA with tandem MS2 sites; ssRNA
# [1] = biological target: PUM1 PUF domain R1-KVR (Homo sapiens, UniProt Q14671 828-1176, S863K;R864V;Q867R)
# Method in brief: (§1)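 Repeat regions from input (SC-Leu) and selection (SC-Leu-His + 0.5 mM 3-AT) plates were PCR-amplified and Illumina-sequenced after four days of growth. The cells were strain YBZ-1 with a LexA–MS2 coat fusion and a HIS3 reporter, co-expressing Pumilio-1 PUF domain libraries and matching RNA elements from a centromeric plasmid. The interaction score is the log change in variant frequency from input to selection, taken in log2 with a pseudocount of 1 for absent variants.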
# [2] = biological target: PUM1 PUF domain R1-RLC (Homo sapiens, UniProt Q14671 828-1176, S863R;R864L;Q867C)
# Method in brief: as §1
# [3] = biological target: PUM1 PUF domain R1-RHR (Homo sapiens, UniProt Q14671 828-1176, S863R;R864H;Q867R)
# Method in brief: as §1
# [4] = biological target: PUM1 PUF domain R8-MRR (Homo sapiens, UniProt Q14671 828-1176, N1122M;Y1123R;Q1126R)
# Method in brief: as §1
# [5] = biological target: PUM1 PUF domain R8-VYP (Homo sapiens, UniProt Q14671 828-1176, N1122V;Q1126P)
# Method in brief: as §1
# [6] = biological target: PUM1 PUF domain R8-FYR (Homo sapiens, UniProt Q14671 828-1176, N1122F;Q1126R)
# Method in brief: as §1
# [7] = biological target: PUM1 PUF domain R8-KFD (Homo sapiens, UniProt Q14671 828-1176, N1122K;Y1123F;Q1126D)
# Method in brief: as §1
# [8] = biological target: PUM1 PUF domain R3-VFA (Homo sapiens, UniProt Q14671 828-1176, C935V;R936F;Q939A)
# Method in brief: as §1
# [9] = biological target: PUM1 PUF domain R3-PWL (Homo sapiens, UniProt Q14671 828-1176, C935P;R936W;Q939L)
# Method in brief: as §1
# [10] = biological target: PUM1 PUF domain R3-SRS (Homo sapiens, UniProt Q14671 828-1176, C935S;Q939S)
# Method in brief: as §1
# [11] = biological target: PUM1 PUF domain R3-WYG (Homo sapiens, UniProt Q14671 828-1176, C935W;R936Y;Q939G)
# Method in brief: as §1
# [12] = biological target: PUM1 PUF domain R4-APM (Homo sapiens, UniProt Q14671 828-1176, N971A;H972P;Q975M)
# Method in brief: as §1
# [13] = biological target: PUM1 PUF domain R4-WAC (Homo sapiens, UniProt Q14671 828-1176, N971W;H972A;Q975C)
# Method in brief: as §1
# [14] = biological target: PUM1 PUF domain R2-LWT (Homo sapiens, UniProt Q14671 828-1176, N899L;Y900W;Q903T)
# Method in brief: as §1
# [15] = biological target: PUM1 PUF domain R5-RWS (Homo sapiens, UniProt Q14671 828-1176, C1007R;R1008W;Q1011S)
# Method in brief: as §1
# [16] = biological target: PUM1 PUF domain R5-PHG (Homo sapiens, UniProt Q14671 828-1176, C1007P;R1008H;Q1011G)
# Method in brief: as §1
# [17] = biological target: PUM1 PUF domain R5-RHC (Homo sapiens, UniProt Q14671 828-1176, C1007R;R1008H;Q1011C)
# Method in brief: as §1
# [18] = biological target: PUM1 PUF domain R5-GMI (Homo sapiens, UniProt Q14671 828-1176, C1007G;R1008M;Q1011I)
# Method in brief: as §1
# [19] = biological target: PUM1 PUF domain R3-ACF (Homo sapiens, UniProt Q14671 828-1176, C935A;R936C;Q939F)
# Method in brief: as §1
# [20] = biological target: PUM1 PUF domain R8-MHR (Homo sapiens, UniProt Q14671 828-1176, N1122M;Y1123H;Q1126R)
# Method in brief: as §1
# Chain of PUM1 PUF domain R4-APM (Q14671 828-1176 N971A/H972P/Q975M): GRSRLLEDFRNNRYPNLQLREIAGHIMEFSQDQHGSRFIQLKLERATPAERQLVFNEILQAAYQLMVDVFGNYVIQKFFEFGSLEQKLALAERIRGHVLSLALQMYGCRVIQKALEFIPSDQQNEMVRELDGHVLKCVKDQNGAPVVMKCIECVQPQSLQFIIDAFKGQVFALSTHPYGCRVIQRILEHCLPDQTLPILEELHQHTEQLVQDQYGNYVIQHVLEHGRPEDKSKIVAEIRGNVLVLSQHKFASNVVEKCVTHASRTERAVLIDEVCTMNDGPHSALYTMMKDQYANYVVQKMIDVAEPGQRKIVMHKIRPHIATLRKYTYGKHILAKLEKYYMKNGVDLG
# Chain of PUM1 PUF domain R2-LWT (Q14671 828-1176 N899L/Y900W/Q903T): as the sequence (Q14671 828-1176 N971A/H972P/Q975M) above, with N72L, Y73W, Q76T, A144N, P145H, M148Q counted along it
# Chain of PUM1 PUF domain R3-SRS (Q14671 828-1176 C935S/Q939S): as the sequence (Q14671 828-1176 N971A/H972P/Q975M) above, with C108S, Q112S, A144N, P145H, M148Q counted along it
# Chain of PUM1 PUF domain R1-RHR (Q14671 828-1176 S863R/R864H/Q867R): as the sequence (Q14671 828-1176 N971A/H972P/Q975M) above, with S36R, R37H, Q40R, A144N, P145H, M148Q counted along it
# Chain of PUM1 PUF domain R4-WAC (Q14671 828-1176 N971W/H972A/Q975C): as the sequence (Q14671 828-1176 N971A/H972P/Q975M) above, with A144W, P145A, M148C counted along it
# Chain of PUM1 PUF domain R1-RLC (Q14671 828-1176 S863R/R864L/Q867C): as the sequence (Q14671 828-1176 N971A/H972P/Q975M) above, with S36R, R37L, Q40C, A144N, P145H, M148Q counted along it
# Chain of PUM1 PUF domain R1-KVR (Q14671 828-1176 S863K/R864V/Q867R): as the sequence (Q14671 828-1176 N971A/H972P/Q975M) above, with S36K, R37V, Q40R, A144N, P145H, M148Q counted along it
# Chain of PUM1 PUF domain R3-PWL (Q14671 828-1176 C935P/R936W/Q939L): as the sequence (Q14671 828-1176 N971A/H972P/Q975M) above, with C108P, R109W, Q112L, A144N, P145H, M148Q counted along it
# Chain of PUM1 PUF domain R5-PHG (Q14671 828-1176 C1007P/R1008H/Q1011G): as the sequence (Q14671 828-1176 N971A/H972P/Q975M) above, with A144N, P145H, M148Q, C180P, R181H, Q184G counted along it
# Chain of PUM1 PUF domain R8-MRR (Q14671 828-1176 N1122M/Y1123R/Q1126R): as the sequence (Q14671 828-1176 N971A/H972P/Q975M) above, with A144N, P145H, M148Q, N295M, Y296R, Q299R counted along it
# Chain of PUM1 PUF domain R3-WYG (Q14671 828-1176 C935W/R936Y/Q939G): as the sequence (Q14671 828-1176 N971A/H972P/Q975M) above, with C108W, R109Y, Q112G, A144N, P145H, M148Q counted along it
# Chain of PUM1 PUF domain R5-RHC (Q14671 828-1176 C1007R/R1008H/Q1011C): as the sequence (Q14671 828-1176 N971A/H972P/Q975M) above, with A144N, P145H, M148Q, C180R, R181H, Q184C counted along it
# Chain of PUM1 PUF domain R8-FYR (Q14671 828-1176 N1122F/Q1126R): as the sequence (Q14671 828-1176 N971A/H972P/Q975M) above, with A144N, P145H, M148Q, N295F, Q299R counted along it
# Chain of PUM1 PUF domain R8-VYP (Q14671 828-1176 N1122V/Q1126P): as the sequence (Q14671 828-1176 N971A/H972P/Q975M) above, with A144N, P145H, M148Q, N295V, Q299P counted along it
# Chain of PUM1 PUF domain R3-VFA (Q14671 828-1176 C935V/R936F/Q939A): as the sequence (Q14671 828-1176 N971A/H972P/Q975M) above, with C108V, R109F, Q112A, A144N, P145H, M148Q counted along it
# Chain of PUM1 PUF domain R5-RWS (Q14671 828-1176 C1007R/R1008W/Q1011S): as the sequence (Q14671 828-1176 N971A/H972P/Q975M) above, with A144N, P145H, M148Q, C180R, R181W, Q184S counted along it
# Chain of PUM1 PUF domain R8-KFD (Q14671 828-1176 N1122K/Y1123F/Q1126D): as the sequence (Q14671 828-1176 N971A/H972P/Q975M) above, with A144N, P145H, M148Q, N295K, Y296F, Q299D counted along it
# Chain of PUM1 PUF domain R8-MHR (Q14671 828-1176 N1122M/Y1123H/Q1126R): as the sequence (Q14671 828-1176 N971A/H972P/Q975M) above, with A144N, P145H, M148Q, N295M, Y296H, Q299R counted along it
# Chain of PUM1 PUF domain R5-GMI (Q14671 828-1176 C1007G/R1008M/Q1011I): as the sequence (Q14671 828-1176 N971A/H972P/Q975M) above, with A144N, P145H, M148Q, C180G, R181M, Q184I counted along it
# Chain of PUM1 PUF domain R3-ACF (Q14671 828-1176 C935A/R936C/Q939F): as the sequence (Q14671 828-1176 N971A/H972P/Q975M) above, with C108A, R109C, Q112F, A144N, P145H, M148Q counted along it
sequence,measurement,setting,value
GGCUAGAACUAGUGGAUCCCCCGGCGCCCGGCGGCUCGAGCCCGGGUAAGUGUAAAUCGUCUGCAUGCCGCCGGGCGCCAUGCCUGCAGGUCGACUCUAGAAAACAUG,binding signal,[1],1.81 log2 enrichment (interaction score)
same,binding signal,[2],3.21 log2 enrichment (interaction score)
same,binding signal,[3],2.88 log2 enrichment (interaction score)
GGCUAGAACUAGUGGAUCCCCCGGCGCCCGGCGGCUCGAGCCCGGGUAAGCGUAAAUAGUCUGCAUGCCGCCGGGCGCCAUGCCUGCAGGUCGACUCUAGAAAACAUG,binding signal,[4],2.54 log2 enrichment (interaction score)
same,binding signal,[5],3.87 log2 enrichment (interaction score)
same,binding signal,[6],5.29 log2 enrichment (interaction score)
same,binding signal,[7],5.69 log2 enrichment (interaction score)
GGCUAGAACUAGUGGAUCCCCCGGCGCCCGGCGGCUCGAGCCCGGGUAAGUGUAAAUUGUCUGCAUGCCGCCGGGCGCCAUGCCUGCAGGUCGACUCUAGAAAACAUG,binding signal,[1],5.73 log2 enrichment (interaction score)
same,binding signal,[2],1.93 log2 enrichment (interaction score)
same,binding signal,[3],2.91 log2 enrichment (interaction score)
GGCUAGAACUAGUGGAUCCCCCGGCGCCCGGCGGCUCGAGCCCGGGUAAGUGUAAUUAGUCUGCAUGCCGCCGGGCGCCAUGCCUGCAGGUCGACUCUAGAAAACAUG,binding signal,[8],2.77 log2 enrichment (interaction score)
same,binding signal,[9],3.68 log2 enrichment (interaction score)
same,binding signal,[10],1.65 log2 enrichment (interaction score)
same,binding signal,[11],4.81 log2 enrichment (interaction score)
GGCUAGAACUAGUGGAUCCCCCGGCGCCCGGCGGCUCGAGCCCGGGUAAGUGUACAUAGUCUGCAUGCCGCCGGGCGCCAUGCCUGCAGGUCGACUCUAGAAAACAUG,binding signal,[12],2.11 log2 enrichment (interaction score)
same,binding signal,[13],2.99 log2 enrichment (interaction score)
GGCUAGAACUAGUGGAUCCCCCGGCGCCCGGCGGCUCGAGCCCGGGUAAGUGUAAAGAGUCUGCAUGCCGCCGGGCGCCAUGCCUGCAGGUCGACUCUAGAAAACAUG,binding signal,[14],2.4 log2 enrichment (interaction score)
GGCUAGAACUAGUGGAUCCCCCGGCGCCCGGCGGCUCGAGCCCGGGUAAGUGUAUAUAGUCUGCAUGCCGCCGGGCGCCAUGCCUGCAGGUCGACUCUAGAAAACAUG,binding signal,[12],2.03 log2 enrichment (interaction score)
GGCUAGAACUAGUGGAUCCCCCGGCGCCCGGCGGCUCGAGCCCGGGUAAGUGUAAAAAGUCUGCAUGCCGCCGGGCGCCAUGCCUGCAGGUCGACUCUAGAAAACAUG,binding signal,[14],5.62 log2 enrichment (interaction score)
GGCUAGAACUAGUGGAUCCCCCGGCGCCCGGCGGCUCGAGCCCGGGUAAGUGUAAGUAGUCUGCAUGCCGCCGGGCGCCAUGCCUGCAGGUCGACUCUAGAAAACAUG,binding signal,[8],2.39 log2 enrichment (interaction score)
same,binding signal,[10],2.81 log2 enrichment (interaction score)
same,binding signal,[11],3.09 log2 enrichment (interaction score)
GGCUAGAACUAGUGGAUCCCCCGGCGCCCGGCGGCUCGAGCCCGGGUAAGUGUUAAUAGUCUGCAUGCCGCCGGGCGCCAUGCCUGCAGGUCGACUCUAGAAAACAUG,binding signal,[15],6.47 log2 enrichment (interaction score)
same,binding signal,[16],4.37 log2 enrichment (interaction score)
same,binding signal,[17],5.98 log2 enrichment (interaction score)
same,binding signal,[18],2.18 log2 enrichment (interaction score)
GGCUAGAACUAGUGGAUCCCCCGGCGCCCGGCGGCUCGAGCCCGGGUAAGUGUAAAUAGUCUGCAUGCCGCCGGGCGCCAUGCCUGCAGGUCGACUCUAGAAAACAUG,binding signal,[12],4.28 log2 enrichment (interaction score)
same,binding signal,[19],4.04 log2 enrichment (interaction score)
same,binding signal,[9],2.76 log2 enrichment (interaction score)
same,binding signal,[4],1.68 log2 enrichment (interaction score)
same,binding signal,[5],2.77 log2 enrichment (interaction score)
same,binding signal,[16],4.89 log2 enrichment (interaction score)
same,binding signal,[17],3.15 log2 enrichment (interaction score)
same,binding signal,[6],5.38 log2 enrichment (interaction score)
same,binding signal,[20],3.92 log2 enrichment (interaction score)
same,binding signal,[10],4.33 log2 enrichment (interaction score)
same,binding signal,[13],3.2 log2 enrichment (interaction score)
same,binding signal,[14],1.6 log2 enrichment (interaction score)
